Experimental data: PMC5540273 (PLoS ONE, 2017)
Where two headings read alike, the source gives them in different places.

Columns and labels:
FYN = settings: concentration: 1 μM, replicates: in singlicate; n = 1
GAK = settings: concentration: 1 μM, replicates: in singlicate; n = 1
GCN2(Kin.Dom.2,S808G) = system: T1, GCN2(Kin.Dom.2,S808G); settings: concentration: 1 μM, replicates: in singlicate; n = 1
T1 construct: gene EIF2AK4

GRK1 = settings: concentration: 1 μM, replicates: in singlicate; n = 1
GRK2 = system: T2, GRK2; settings: concentration: 1 μM, replicates: in singlicate; n = 1
T2 construct: gene ADRBK1

GRK3 = system: T3, GRK3; settings: concentration: 1 μM, replicates: in singlicate; n = 1
T3 construct: gene ADRBK2

GRK4 = settings: concentration: 1 μM, replicates: in singlicate; n = 1
GRK7 = settings: concentration: 1 μM, replicates: in singlicate; n = 1
GSK3A = settings: concentration: 1 μM, replicates: in singlicate; n = 1
GSK3B = settings: n = 1
[1] = concentration: 1 μM, replicates: in singlicate
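Note: KINOMEscan kinase panel screen.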

| Structure (SMILES) | %Inh (FYN) [%] | %Inh (GAK) [%] | %Inh (GCN2(Kin.Dom.2,S808G)) [%] | %Inh (GRK1) [%] | %Inh (GRK2) [%] | %Inh (GRK3) [%] | %Inh (GRK4) [%] | %Inh (GRK7) [%] | %Inh (GSK3A) [%] | %Inh (GSK3B; [1]) [%] | %Inh (GSK3B; 1 µM) [%] |
| --- | --- | --- | --- | --- | --- | --- | --- | --- | --- | --- | --- |
| Fc1cc(Cl)ccc1Nc1ccnc2cc(-c3ccc(CN4CCOCC4)o3)ccc12 [GW560109] | 90.9 | 84 | 13 | 5 | 0 | 46 | 2 | 0 | 1 | 24 |  |
| CN(C)CCNS(=O)(=O)c1ccc(-c2ccnc3[nH]ccc23)cc1 [GSK977620] | 18 | 1 | 14 | 71 | 0 | 72 | 0 | 86 | 0 | 11 |  |
| CCNc1nccc(-c2c(-c3ccc(F)cc3)ncn2C2CCN(C)CC2)n1 | 0 | 57 | 0 | 0 | 0 | 0 | 0 | 0 | 21 | 0 |  |
| O=C(Nc1n[nH]c2nc(-c3ccccc3)ccc12)C1CC1 [SB-708999] | 0 | 17 | 0 | 10 | 0 | 28 | 9 | 0 | 77 |  | 12 |
| CC(C)c1nc(-c2cccc(NS(=O)(=O)c3c(F)cccc3F)c2)c(-c2ccnc(Nc3ccc(N4CCOCC4)nc3)n2)s1.Cl [GSK1723980] | 98.6 | 91.2 | 100 | 9 | 0 | 0 | 0 | 0 | 74 | 15 |  |
| Cl.Cl.NC(CNC(=O)c1cc(Br)c(-c2ccnc3[nH]ccc23)s1)c1ccccc1 (stereo not drawn) [GSK1322949] | 17 | 85 | 0 | 3 | 39 | 70 | 76 | 75 | 0 | 3 |  |
| COC(=O)Nc1nc2ccc(Oc3ccc(NC(=O)Nc4cc(C(F)(F)F)ccc4F)cc3)cc2[nH]1.Cl [GW654607] | 54 | 0 | 6 | 0 | 0 | 0 | 11 | 0 | 4 | 9 |  |
| Cc1ccc(-c2ccc3occ(-c4ccc(S(C)=O)cc4)c3c2)nn1 (stereo not drawn) | 0 | 0 | 1 | 12 | 0 | 0 | 7 | 0 | 3 | 0 |  |
| COc1cc(Nc2nccc(N3CCC(NC(=O)Nc4ccc5c(c4)OCO5)C3)n2)cc(OC)c1OC (stereo not drawn) [GSK1379766] | 36 | 21 | 0 | 0 | 0 | 8 | 0 | 0 | 0 | 2 |  |
| Cc1ccc(NC(=O)c2ccnc(N3CCCCC3)c2)cc1-c1ccc(C(=O)NCC2CC2)cc1 [GW775610] | 2 | 0 | 14 | 8 | 16 | 14 | 19 | 0 | 0 | 0 |  |
| O=C(O)C(F)(F)F.O=c1[nH]ccc2nc(N[C@@H]3CCNC3)nc(Nc3cc(Cl)cc(Cl)c3)c12 [GSK2188764] | 52 | 74 | 69 | 92 | 47 | 32 | 86 | 70 | 49 | 19 |  |
| CC(C)(C)c1ccc(C(=O)Nc2cn3cc(-n4ccnc4)ccc3n2)cc1 | 21 | 0 | 27 | 42 | 51 | 0 | 12 | 21 | 2 | 14 |  |
| Cn1cc(-c2cnc(N)c3c(-c4ccc5c(c4)CCN5C(=O)Cc4ccccc4)csc23)cn1 [GSK2593074] | 25 | 11 | 91.2 | 0 | 0 | 0 | 7 | 6 | 5 | 0 |  |
| Cl.N#CCc1ccc(Nc2nccc(Nc3ccc(Oc4ccccc4)cc3)n2)cc1 [GW639905] | 74 | 31 | 36 | 0 | 0 | 45 | 0 | 0 | 0 | 8 |  |
| Cc1ccccc1CC(=O)N1CCc2cc(-c3cn(C)c4ncnc(N)c34)ccc21 [GSK2603346] | 32 | 32 | 65 | 9 | 3 | 0 | 0 | 0 | 1 | 2 |  |
| Nc1ncc(-c2cn[nH]c2)c2scc(-c3ccc4c(c3)CCN4C(=O)Cc3ccccc3)c12 [GSK2593067] | 65 | 32 | 97.8 | 10 | 0 | 0 | 0 | 0 | 2 | 11 |  |
| CNc1nccc(-c2ccc3c(N)n[nH]c3c2)n1 [GSK2206003] | 17 | 69 | 0 | 0 | 15 | 23 | 46 | 14 | 14 | 0 |  |

| Structure (SMILES) | %Inh (FYN) [%] | %Inh (GAK) [%] | %Inh (GCN2(Kin.Dom.2,S808G)) [%] | %Inh (GRK1) [%] | %Inh (GRK2) [%] | %Inh (GRK3) [%] | %Inh (GRK4) [%] | %Inh (GRK7) [%] | %Inh (GSK3A) [%] | %Inh (GSK3B; [1]) [%] | %Inh (GSK3B; 1 µM) [%] |
| --- | --- | --- | --- | --- | --- | --- | --- | --- | --- | --- | --- |
| NCCC(NC(=O)c1cc(Br)c(-c2ccnc3[nH]ccc23)s1)c1ccccc1.O=C(O)C(F)(F)F.O=C(O)C(F)(F)F (stereo not drawn) [GSK1307810] | 0 | 83 | 0 | 100 | 82 | 96.4 | 72 | 89 | 0 | 20 |  |
| O=C1NC(=O)C(c2ccccc2Cl)=C1Nc1cccc(Cl)c1 [SB-342409] | 22 | 7 | 0 | 13 | 0 | 36 | 26 | 0 | 45 |  | 33 |
| COc1cc(Nc2nccc(N3CCC(NS(=O)(=O)c4ccc(NC(C)=O)cc4)CC3)n2)cc(OC)c1OC [GSK1379825] | 67 | 44 | 0 | 0 | 62 | 44 | 0 | 0 | 0 | 10 |  |
| COc1ccc(C)c(Nc2ccnc(Nc3ccc(-c4cnc[nH]4)cc3)n2)c1.Cl [GW784041] | 56 | 52 | 100 | 0 | 0 | 0 | 27 | 15 | 32 | 0 |  |
| Cc1cccc(Nc2nc(N[C@H]3CCCC[C@H]3N)ncc2C(N)=O)c1.Cl [GSK986310] | 52 | 55 | 72 | 0 | 0 | 17 | 6 | 1 | 24 | 19 |  |
| Cc1ccc(NC(=O)c2ccc(Cl)c(Cl)c2)cc1-c1ccc(C(=O)Nc2ccncc2)cc1 [GSK1398460] | 31 | 45 | 8 | 0 | 0 | 24 | 4 | 0 | 6 | 15 |  |
| COc1cccc(C2=C(Nc3cccc(O)c3)C(=O)NC2=O)c1 [SB-390771] | 0 | 0 | 0 | 4 | 0 | 31 | 0 | 100 | 0 |  | 13 |
| CS(=O)(=O)c1cccc(CNc2nc(Nc3ccc4c(c3)CCC(=O)N4)ncc2C(F)(F)F)c1 | 10 | 16 | 0 | 24 | 0 | 0 | 0 | 0 | 55 | 0 |  |
| O=C(Nc1c(F)cccc1F)c1cc(C(=O)c2ccccc2F)c[nH]1 [GSK1326180] | 0 | 0 | 0 | 0 | 0 | 35 | 0 | 0 | 10 | 1 |  |
| Nc1ncnc2scc(-c3ccc(NC(=O)Cc4cc(F)ccc4F)cc3)c12.O=C(O)C(F)(F)F [SB-731254-M] | 0 | 26 | 19 | 24 | 0 | 0 | 15 | 29 | 3 | 24 |  |
| COc1cccc(-c2nc(-c3ccccc3)[nH]c2-c2ccncc2)c1 [SB-610250] | 24 | 72 | 1 | 0 | 0 | 49 | 0 | 0 | 0 | 19 |  |
| O=C(Nc1n[nH]c2nc(-c3cccc(O)c3)ccc12)C1CC1 [SB-711805] | 0 | 23 | 12 | 24 | 0 | 0 | 24 | 3 | 98.8 |  | 96.3 |
| CN1CCN(Cc2ccc(NC(=O)Nc3ccc(N(C)c4ccnc(Nc5ccc(CS(C)(=O)=O)cc5)n4)cc3)cc2)CC1.Cl [GW827654] | 40 | 36 | 17 | 9 | 27 | 21 | 86 | 3 | 4 | 32 |  |
| COC(=O)Nc1nc2cc(Oc3ccc(NC(=O)Nc4cccc(SC)c4)cc3)ccc2[nH]1.Cl [GW697999] | 19 | 21 | 9 | 0 | 0 | 57 | 0 | 0 | 0 | 0 |  |
| CCn1cnc2c(NCc3ccccc3)ncnc21 [SKF-96418] | 0 | 0 | 0 | 39 | 0 | 0 | 6 | 0 | 0 | 35 |  |
| O=C(Nc1n[nH]c2cc(-c3cccs3)ccc12)C1CC1 [SB-731284] | 0 | 0 | 0 | 56 | 0 | 0 | 47 | 0 | 52 |  | 57 |
